We go through 39 compounds from PubChem BioAssay (NCI).

“And” between values parts separate entries of the source, which are not always exact repeats. Equal values may be shown once. Compounds without any hit were thinned out: in the full panel of roughly 83,000, 20% have a hit.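 Growth was measured after 48 h exposure to one concentration of compound in 96-well plates. Values under 10 count as active.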 Values without a mark were called inactive. The source made the active and inactive calls.

The assay deals with MDA-MB-468 breast. Briefly: NCI-60 one-dose screen, 48 h (100 = growth as untreated, 0 = no growth, -100 = all killed). The settings on record: 10 µM unless noted.
As to `NC(=O)c1ccccc1OCC(O)CO` (centres undefined), the growth is 95.6%.
On to `COC(=O)[C@@H]1CC[C@]2(C)[C@H](CC[C@@H]3O[C@@]32C)[C@@]1(C)CC(=O)c1ccoc1`, for which the growth is 95.7%.
In the case of `Oc1ccc(CSc2nnc(-c3ccncc3)o2)c2cccnc12` it was 11.9%.
Turning to `CCCCCCCC12Cc3ccccc3C1=Nc1c(c3ccccc3n1C)C2=O` (centres undefined), the growth is 97.3%.
On to `COC1=C(C)C(=O)c2c(c(CCCl)c3n2CCC3OC(C)=O)C1=O` (centres undefined), for which the growth was 85.5%.
As to `COc1cc(-c2csc(NC(=O)Nc3cccc(C(F)(F)F)c3)n2)cc(OC)c1OC`, the growth was 19.3%.
For `COc1cc2c(cc1-c1c(C)noc1C)ncc1nc(C3CCOCC3)n(C3CCC(OC(F)F)CC3)c12` (centres undefined) the value was 40.9%; for `Cc1cc(Cl)nc(Nc2ccccc2)n1`, 105%.
With `COc1ccc(C(O)c2cc3c(N)c(C(=O)Nc4cccc(Br)c4C)sc3nc2C)cc1` (centres undefined), the growth was 7.52% (active).
Turning to `CC(=O)O[C@@H]1CC2C(C)(C)CCCC2(C)C2=C1C(=O)C(C(C)C)=CC2=O` (some centres undefined), the growth is -35.6% (active).
In the case of `CCCCCCCCCCCCCCNc1nc(CO)ncc1-c1ccc(C(F)(F)F)cc1` it was 98.1%; in that of `CC[C@H](C)[C@@H]1NC(=O)[C@H](Cc2ccc(O)cc2)N(C)C(=O)[C@H](Cc2ccccc2)NC(=O)CN(C)C(=O)[C@@H]2CCCN2C(=O)[C@@H](Cc2ccccc2)N(C)C(=O)[C@H](CC(C)C)NC1=O`, -13.3% (active); in that of `O=S(=O)(NCCCNc1cc(-c2cn(-c3ccccc3)nc2-c2cccc(O)c2)ccn1)c1ccccc1`, 4.3% (active).
Consider `CCN(CC)C(=O)O/N=C(/C)c1ccccc1`, for which the growth was 96.5%.
Regarding `CC(=O)Nc1ccc(S(N)(=O)=O)cc1`, the growth is 100% and 97.2%.
`C#CCOc1ccc(C(Nc2ccc(OC)cc2)c2nnnn2C2CCCCC2)cc1` (centres undefined): the growth is 101%.
As to `CCc1ccc(Oc2c(-c3ccc(OCCc4cccc(C(F)(F)F)c4)cc3O)n[nH]c2C(F)(F)F)cc1`, the growth was 22.5%.
As to `COc1ccc(CCn2cncc2-c2c[nH]c3ccccc23)cc1`, the growth was 94.5%.
For `CCN1CCC(CCOC)(CN2c3ccccc3Sc3ccc(Cl)cc32)C1` (centres undefined) the value was 16.9%; for `Cc1c(C(=O)N[C@@H](Cc2ccccc2)C(=O)C(=O)NCCc2ccccc2)[nH]c2ccccc2c1=O`, 110%; for `Cc1ccc(S(=O)(=O)N/N=C/C2(c3ccccc3)CC2)cc1`, 95.8%.
Consider `CCCCCOc1ccc(/C=N/Nc2cc(C)nc3ccc(Br)cc23)cc1`, for which the growth is -15.1% (active).
As to `COc1cc(/C=C2\C(=O)Nc3ccc(N(C)C)cc32)cc(OC)c1OC`, the growth was -2.28% (active).
Take `C[C@H](NC(=O)[C@@H](C)N)[C@H](Oc1ccc2c(cnn2-c2ccc(F)cc2)c1)c1ccc2c(c1)OCCO2`: the growth was 37.7%.
On to `Cc1ccc(Cl)cc1NC(=O)c1cc2ccccc2cc1O`, for which the growth was -58.7% (active).
Turning to `Cc1cc(C)c2c(c1)N1OC(C2)C[C@H]1/C=C/c1ccccc1` (some centres undefined), the growth was 92.4%.
For `CCc1ccc(Oc2cn[nH]c2-c2ccc(OCCc3ccc(F)cc3)cc2O)cc1` the value was 105%; for `CCN(CC)CCC(CNc1ccnc2cc(Cl)ccc12)c1ccc(OC)cc1` (centres undefined), 9.36% (active) and -3.58% (active).
For `CCCCC[C@H]1CC=C2C(=O)C=C[C@@H]2CC=CCCCC(=O)O[C@@H](CCCCC)CC=C2C(=O)C=C[C@@H]2CC=CCCCC(=O)O[C@@H](CCCCC)CC=C2C(=O)C=C[C@@H]2CC=CCCCC(=O)O1` the value was 7.64% [8.75 µM] (active); for `CCN1C(=O)N(CC)C2C1NN=c1s/c(=C\c3ccccc3Br)c(=O)n12` (centres undefined), 27.5%; for `COc1ccc(-c2nc(N3CCCC3=O)sc2Br)cc1OC`, 94.8%.
In the case of `C#Cc1ccc(-n2c(/C=C/c3ccc(C(F)(F)F)cc3)nc3ncccc3c2=O)cc1`, the growth was -9.87% (active).
Turning to `COc1ccc(/C=N/C2=C(C#N)C(c3ccccc3)c3c(ccc4ccccc34)O2)cc1` (centres undefined), the growth is -3.92% (active).
Regarding `NC(CCC(=O)NC(CS)C(=O)NCC(=O)O)C(=O)O` (centres undefined), the growth is 102%.
As for `Cn1ccnc1C(=O)/C=C/c1ccc(C(=O)Nc2ccc(Cl)cc2)cc1`, the growth was 12.1%.
Turning to `O=C(CC(=O)c1ccccc1O)c1ccccc1`, the growth was 71.9%.
In the case of `CCCc1cc(NC)nc(S(=O)(=O)CC)n1`, the growth is 119%.
For `Cc1cc(C(=O)Nc2cc(Nc3ncccc3-c3ncnc4nc[nH]c34)ccc2F)cc(C(C)(C)C#N)c1`, the growth is 87.7%.
Regarding `O=C(NNC(=O)c1nc2cc(F)ccc2n2cccc12)c1cnccn1`, the growth was 22.2%.
